KCNQ2 enhance: potentiators of rat KCNQ2 potassium channel; Potassium voltage-gated channel subfamily KQT member 2 (Rattus norvegicus), O88943; CHO-K1 KCNQ2, FluxOR thallium flux fluorescence; hits give high values; B-score at 10 µM; 0.54% of 310,000 active;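 active = fluorescence ratio B-score at least 3 SD of library B-scores, with initial fluorescence B-score within 3 of them, cut at about 5.3 in these data; same plate scores as AID 2156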;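 also: B-score of peak minus minimum over baseline fluorescence ratio after K+ and Tl+ stimulus; positive B-score means potentiation of KCNQ2 with more thallium influx and brighter signal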
Target sequence (O88943 whole entry, looked up): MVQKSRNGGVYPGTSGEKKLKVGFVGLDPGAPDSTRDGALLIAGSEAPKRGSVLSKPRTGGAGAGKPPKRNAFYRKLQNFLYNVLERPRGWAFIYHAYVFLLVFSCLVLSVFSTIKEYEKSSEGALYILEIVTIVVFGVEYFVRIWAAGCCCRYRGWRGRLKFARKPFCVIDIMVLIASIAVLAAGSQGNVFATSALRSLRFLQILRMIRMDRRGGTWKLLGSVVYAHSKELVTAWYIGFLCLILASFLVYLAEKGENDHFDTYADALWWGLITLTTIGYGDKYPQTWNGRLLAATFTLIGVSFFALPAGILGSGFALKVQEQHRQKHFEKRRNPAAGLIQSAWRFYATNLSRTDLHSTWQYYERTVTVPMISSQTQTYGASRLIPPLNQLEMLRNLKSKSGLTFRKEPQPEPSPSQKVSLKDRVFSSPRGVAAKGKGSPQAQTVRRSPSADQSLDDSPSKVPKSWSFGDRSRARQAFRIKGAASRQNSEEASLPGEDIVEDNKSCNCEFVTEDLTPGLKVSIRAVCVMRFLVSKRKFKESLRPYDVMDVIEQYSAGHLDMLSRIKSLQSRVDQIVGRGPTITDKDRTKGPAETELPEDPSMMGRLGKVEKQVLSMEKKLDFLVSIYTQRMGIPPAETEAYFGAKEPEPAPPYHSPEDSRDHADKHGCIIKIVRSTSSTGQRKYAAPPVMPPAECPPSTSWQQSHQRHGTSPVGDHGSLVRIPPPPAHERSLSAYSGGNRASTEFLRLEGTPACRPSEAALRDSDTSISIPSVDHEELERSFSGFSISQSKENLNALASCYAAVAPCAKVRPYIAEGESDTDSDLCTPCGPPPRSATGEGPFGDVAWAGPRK
KCNQ2 block: rat KCNQ2 potassium channel inhibitors, primary screen, cell-based, CHO-K1, FluxOR thallium flux, B-score; B-score at 10 µM; 1.1% of 310,000 active; Potassium voltage-gated channel subfamily KQT member 2 (Rattus norvegicus), O88943; 20 min; hits give low values;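 active = fluorescence ratio B-score at most minus 3 library SDs, with starting brightness B-score within 2 library SDs, cut at about -5.5 in these data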
Each line names hits and unclear results; the compound was inactive in the other large screens. The list is not random: actives were taken first. Their share in the collection is about 1.6%.

OC(CCN1CCOCC1)(c1ccc(Cl)cc1)C1CCCCC1 (configuration not stated)	KCNQ2 block -5.83
CC(C)CNC(=S)NC(=O)c1csc([N+](=O)[O-])c1	none
Cn1cnnc1SC1CCCCC1NS(=O)(=O)c1ccccc1 (configuration not stated)	none
CCOC(=O)N1CCN(Cc2cc(Cl)c3cccnc3c2O)CC1	KCNQ2 enhance 15
O=C(NC(Cc1ccccc1)C(=O)N1CCc2ccccc2C1)c1ccccc1 (configuration not stated)	KCNQ2 block -6.3
O=c1cc(-c2ccccc2)nc(SCc2ccc(F)cc2)[nH]1	none (no result: KCNQ2 enhance)
O=C(CC1S/C(=N/N=C/c2ccco2)NC1=O)Nc1ccccc1 (configuration not stated)	none (no result: KCNQ2 enhance)
CSc1ccccc1OCc1cc(C(=O)N(C)C2CCCc3ccccc32)no1 (configuration not stated)	none (no result: KCNQ2 enhance)
Cc1cc(C)cc(Oc2ccccc2/C=C\C(=O)O)c1	none
Cn1c(/N=C/c2c(O)ccc3ccccc23)nc2ccccc21	KCNQ2 enhance 9.9
CCSc1nc(=S)cc(C)[nH]1	KCNQ2 enhance 12.9
CCOC(=O)c1sc2nc(C)nc(NCc3ccc(F)cc3)c2c1C	none (no result: KCNQ2 enhance)
Cc1ccc(C(C[N+](=O)[O-])c2c(N)n(C)c(=O)n(C)c2=O)cc1 (configuration not stated)	KCNQ2 block -8
CCOC(=O)C1=NNC(C(=O)c2ccccc2)C1c1ccc(C)cc1 (configuration not stated)	none (no result: KCNQ2 enhance)
CCN1CCN(C(=O)CSCc2nc(-c3ccc(OC)c(OC)c3)oc2C)CC1	none (no result: KCNQ2 enhance)
COc1cc(N2N=C(c3ccccc3)CC2c2ccccc2)c(C=O)cc1C=O (configuration not stated)	none (no result: KCNQ2 enhance)
O=C(c1cccc(Cl)c1)N1CCC(=O)N(C(COCc2ccccc2)Cc2ccccc2)CC1 (configuration not stated)	KCNQ2 block -5.8
CCC(NC(=O)N(Cc1ccccc1)Cc1ccc2c(c1)OCO2)(C(F)(F)F)C(F)(F)F	KCNQ2 block -8.1
CCOC(=O)N1CCN(c2nc(C)c3c(n2)CCCC3=O)CC1	none
Cc1ccc(C(NC(=O)NC(C)c2ccccc2)C(Cl)(Cl)Cl)cc1F (configuration not stated)	KCNQ2 enhance 17
O=C(CN1C(=O)NC2(CCCCC2)C1=O)Nc1nc2c(F)cc(F)cc2s1	none (no result: KCNQ2 enhance)
COC(=O)c1ccccc1NC(=O)CN1CCc2ccccc2C1	KCNQ2 block -7.84
Cn1cccc1C(=O)OCC(=O)NC1CCS(=O)(=O)C1 (configuration not stated)	none (no result: KCNQ2 enhance)
COc1ccc(CCCNC(=O)C2CCC(=O)N(CCc3cccc(F)c3)C2)cc1 (configuration not stated)	none (no result: KCNQ2 enhance)
CC(C)NC(=O)CC(c1ccccc1)c1cc(Br)ccc1O (configuration not stated)	none
ClC(Cl)c1nnc(-c2ccccc2)c(-c2c[nH]c3ccccc23)n1	none (no result: KCNQ2 enhance)
CC(C)CCNC(=O)CNC(=S)N(CCCN1CCOCC1)Cc1cccs1	none (no result: KCNQ2 enhance)
Cn1c(SCC(=O)N2c3ccccc3Sc3ccccc32)nc2ccccc21	none (no result: KCNQ2 enhance)
CC(NC(=O)/C=C/c1ccccc1[N+](=O)[O-])C1CC2CCC1C2 (configuration not stated)	KCNQ2 block -6.2
C=C1SC(=Nc2c(C)cccc2Cl)N(C(=O)c2sc3ccccc3c2Cl)C12CCCCC2	none (no result: KCNQ2 enhance)
COc1ccc(/C=C/C(=O)Nc2ccc(S(=O)(=O)Nc3cc(C)nc(C)n3)cc2)cc1OC	none (no result: KCNQ2 enhance)
CC1CN(c2nc3ccccc3nc2C(C#N)C(=O)OC2CCCCC2)CC(C)O1 (configuration not stated)	KCNQ2 block -5.9
COc1ccccc1-n1c(=S)sc2c(=O)n(Cc3ccco3)c(SC)nc21	KCNQ2 block -6.9
CCc1ccc2[nH]c(O)c(N=NC3=NC(=O)CS3)c2c1	none (no result: KCNQ2 enhance)
CCC(=O)N1c2ccc(S(=O)(=O)NC3CCCCC3)cc2CC1C (configuration not stated)	none
CCOc1cc(CNCCSc2nnnn2C)cc(Br)c1OCc1ccccc1F	none
Cc1ccc(S(=O)(=O)NCC(c2cccnc2)N2CCc3ccccc32)cc1 (configuration not stated)	none (no result: KCNQ2 enhance)
CC(CCc1ccccc1)NC(=O)CN1CCc2ccccc2C1 (configuration not stated)	KCNQ2 block -5.79
CC(=O)c1c(C)[n+]([O-])c2ccc3c(non3O)c12	none
O=C(O)Cn1c(=O)c2c3c(sc2n(Cc2ccccc2F)c1=O)CCCC3	KCNQ2 block -6.25
CCOc1c(C)cnc2c1c(=O)n(Cc1ccc(Cl)cc1)c(=O)n2C	KCNQ2 block -5.9
CCN(CC)CCNc1nc(-c2ccccc2)nnc1C(F)(F)F	KCNQ2 enhance 9
CS(=O)(=O)N(CC(=O)Nc1ccccc1C(=O)N1CCCC1)c1cccc([N+](=O)[O-])c1	none
CCOC(=O)c1c(-c2ccc(OC)cc2)csc1NC(=O)CSc1ccccc1	none (no result: KCNQ2 enhance)
